# Over roughly 2,900 compounds, “NF-kB SEAP reporter activity, fold change vs agonist alone” has its median near 0.99; the highest 2% begin near 2.6. This excerpt belongs to a sample that is enriched for the highest values.
# Legend:
# RAW-Dual [1] = assay: NF-kB SEAP reporter activity, fold change vs agonist alone; cytotoxicity flag (confluency mask): not cytotoxic; higher = enhanced NF-kB activity
# Outline: (§1)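 Supernatant from RAW-Dual macrophages was read after 20 hours for IRF by QuantiLuc luminescence and for NF-κB by QuantiBlue absorbance at 620 nm. The cells (50,000 cells/well in DMEM, 384-well plates, 37 °C, 5% CO2) had received 50 nL of library stock by pin tool and, 1 h later, a PRR agonist. Reporter activity is expressed relative to agonist-alone wells as fold change, and wells were flagged cytotoxic if IncuCyte confluency was under 70% of agonist controls in both mask sets.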
# RAW-Dual [2] = assay: NF-kB SEAP reporter activity, fold change vs agonist alone; higher = enhanced NF-kB activity
# Outline: as §1
# RAW-Dual [3] = assay: NF-kB SEAP reporter activity, fold change vs agonist alone; cytotoxicity flag (confluency mask): cytotoxic (confluency <70% of control); higher = enhanced NF-kB activity
# Outline: as §1
# [4] = agonist: ODN 1826 (TLR9) 0.5 ug/mL
# [5] = agonist: Pam2CSK4 (TLR2/6) 0.1 ug/mL
# [6] = agonist: Pam3CSK4 (TLR2/1) 0.1 ug/mL
# [7] = library stock concentration (final ~1000-fold dilution): 10 mM, cytotoxicity flag (confluency mask): not cytotoxic, agonist: Imiquimod (TLR7) […]
# [8] = library stock concentration (final ~1000-fold dilution): 10 mM, cytotoxicity flag (confluency mask): not cytotoxic, agonist: MPLA (TLR4) […]
# [9] = library stock concentration (final ~1000-fold dilution): 10 mM, cytotoxicity flag (confluency mask): cytotoxic (confluency <70% of control), agonist: Imiquimod (TLR7) […]
# [10] = library stock concentration (final ~1000-fold dilution): 10 mM, cytotoxicity flag (confluency mask): cytotoxic (confluency <70% of control), agonist: MPLA (TLR4) […]
smiles,measurement,setting,value
Cc1nccn1CC1CCc2c(c3ccccc3n2C)C1=O.Cl (configuration not stated) (library stock concentration (final ~1000-fold dilution): 10 mM),NF-kB SEAP reporter activity,RAW-Dual [1]; agonist: LPS (TLR4) 0.1 ug/mL,0.91
same,NF-kB SEAP reporter activity,RAW-Dual [1]; [4],0.853
same,NF-kB SEAP reporter activity,RAW-Dual [1]; [5],0.901
same,NF-kB SEAP reporter activity,RAW-Dual [1]; [6],1.11
Cc1nccn1CC1CCc2c(c3ccccc3n2C)C1=O.Cl (configuration not stated),NF-kB SEAP reporter activity,RAW-Dual [2]; [7],0.917
same,NF-kB SEAP reporter activity,RAW-Dual [2]; [8],0.785
C#Cc1cccc(Nc2ncnc3cc(OC)c(NC(=O)N4CC5CCN(C)C5C4)cc23)c1 (configuration not stated) (library stock concentration (final ~1000-fold dilution): 10 mM),NF-kB SEAP reporter activity,RAW-Dual [1]; agonist: LPS (TLR4) 0.1 ug/mL,3.99
same,NF-kB SEAP reporter activity,RAW-Dual [1]; [4],0.205
same,NF-kB SEAP reporter activity,RAW-Dual [1]; [5],0.732
same,NF-kB SEAP reporter activity,RAW-Dual [1]; [6],0.783
C#Cc1cccc(Nc2ncnc3cc4c(cc23)OCCOCCOCCO4)c1,NF-kB SEAP reporter activity,RAW-Dual [2]; [7],1.06
same,NF-kB SEAP reporter activity,RAW-Dual [2]; [8],1.53
COc1cc2ncnc(Nc3ccc(O)c(Br)c3)c2cc1OC,NF-kB SEAP reporter activity,RAW-Dual [2]; [7],1.45
same,NF-kB SEAP reporter activity,RAW-Dual [2]; [8],1.78
COc1cc2ncnc(Nc3cccc(Cl)c3)c2cc1OC (library stock concentration (final ~1000-fold dilution): 10 mM),NF-kB SEAP reporter activity,RAW-Dual [3]; agonist: LPS (TLR4) 0.1 ug/mL,1.59
same,NF-kB SEAP reporter activity,RAW-Dual [3]; [4],0.692
same,NF-kB SEAP reporter activity,RAW-Dual [3]; [5],0.764
same,NF-kB SEAP reporter activity,RAW-Dual [3]; [6],1.02
COc1cc2ncnc(Nc3ccc(O)c(Br)c3)c2cc1OC (library stock concentration (final ~1000-fold dilution): 10 mM),NF-kB SEAP reporter activity,RAW-Dual [1]; agonist: LPS (TLR4) 0.1 ug/mL,2.33
same,NF-kB SEAP reporter activity,RAW-Dual [1]; [4],1.17
same,NF-kB SEAP reporter activity,RAW-Dual [1]; [5],0.685
same,NF-kB SEAP reporter activity,RAW-Dual [1]; [6],1.19
C#Cc1cccc(Nc2ncnc3cc(OC)c(NC(=O)N4CC5CCN(C)C5C4)cc23)c1 (configuration not stated),NF-kB SEAP reporter activity,RAW-Dual [2]; [7],1.09
same,NF-kB SEAP reporter activity,RAW-Dual [2]; [8],1.4
C#Cc1cccc(Nc2ncnc3cc(OC)c(OCCCCCCC(=O)NO)cc23)c1,NF-kB SEAP reporter activity,RAW-Dual [2]; [9],1.4
same,NF-kB SEAP reporter activity,RAW-Dual [2]; [10],1.87
C#Cc1cccc(Nc2ncnc3cc(OCCOC)c(OCCO)cc23)c1.Cl (library stock concentration (final ~1000-fold dilution): 10 mM),NF-kB SEAP reporter activity,RAW-Dual [1]; agonist: LPS (TLR4) 0.1 ug/mL,4.71
same,NF-kB SEAP reporter activity,RAW-Dual [1]; [4],1.41
same,NF-kB SEAP reporter activity,RAW-Dual [1]; [5],1.02
same,NF-kB SEAP reporter activity,RAW-Dual [1]; [6],1.87
COc1cc2ncnc(Nc3cccc(Cl)c3F)c2cc1OC(=O)N1CCN(C)CC1C (configuration not stated),NF-kB SEAP reporter activity,RAW-Dual [2]; [7],0.868
same,NF-kB SEAP reporter activity,RAW-Dual [2]; [8],1.05
COc1cc2ncnc(Nc3ccc(O)cc3)c2cc1OC,NF-kB SEAP reporter activity,RAW-Dual [2]; [7],1.05
same,NF-kB SEAP reporter activity,RAW-Dual [2]; [8],1.16
COc1cc2ncnc(Nc3ccc(F)c(Cl)c3)c2cc1NC(=O)/C=C/CN1CCCCC1,NF-kB SEAP reporter activity,RAW-Dual [2]; [9],2.28
same,NF-kB SEAP reporter activity,RAW-Dual [2]; [10],1.52
COc1cc2ncnc(Nc3cccc(Cl)c3F)c2cc1OC(=O)N1CCN(C)CC1C (configuration not stated) (library stock concentration (final ~1000-fold dilution): 10 mM),NF-kB SEAP reporter activity,RAW-Dual [1]; agonist: LPS (TLR4) 0.1 ug/mL,1.19
same,NF-kB SEAP reporter activity,RAW-Dual [1]; [4],0.84
same,NF-kB SEAP reporter activity,RAW-Dual [1]; [5],1.19
same,NF-kB SEAP reporter activity,RAW-Dual [1]; [6],1.1
C#Cc1cccc(Nc2ncnc3cc(OCCOC)c(OCCOC)cc23)c1.Cl (library stock concentration (final ~1000-fold dilution): 2 mM),NF-kB SEAP reporter activity,RAW-Dual [1]; agonist: LPS (TLR4) 0.1 ug/mL,2.26
same,NF-kB SEAP reporter activity,RAW-Dual [1]; [4],0.972
same,NF-kB SEAP reporter activity,RAW-Dual [1]; [5],0.853
same,NF-kB SEAP reporter activity,RAW-Dual [1]; [6],1.1
C#Cc1cccc(Nc2ncnc3cc(OC)c(OCCCCCCC(=O)NO)cc23)c1 (library stock concentration (final ~1000-fold dilution): 10 mM),NF-kB SEAP reporter activity,RAW-Dual [3]; agonist: LPS (TLR4) 0.1 ug/mL,7.09
same,NF-kB SEAP reporter activity,RAW-Dual [3]; [4],1.67
same,NF-kB SEAP reporter activity,RAW-Dual [3]; [5],0.682
same,NF-kB SEAP reporter activity,RAW-Dual [3]; [6],1.41
C#Cc1cccc(Nc2ncnc3cc(OCCOC)c(OCCOC)cc23)c1,NF-kB SEAP reporter activity,RAW-Dual [2]; [7],1.02
same,NF-kB SEAP reporter activity,RAW-Dual [2]; [8],1.88
C#Cc1cccc(Nc2ncnc3cc4c(cc23)OCCOCCOCCO4)c1 (library stock concentration (final ~1000-fold dilution): 10 mM),NF-kB SEAP reporter activity,RAW-Dual [1]; agonist: LPS (TLR4) 0.1 ug/mL,1.8
same,NF-kB SEAP reporter activity,RAW-Dual [1]; [4],0.972
same,NF-kB SEAP reporter activity,RAW-Dual [1]; [5],1.16
same,NF-kB SEAP reporter activity,RAW-Dual [1]; [6],1.44
C#Cc1cccc(Nc2ncnc3cc(OCCOC)c(OCCOC)cc23)c1.Cl,NF-kB SEAP reporter activity,"RAW-Dual [2]; library stock concentration (final ~1000-fold dilution): 2 mM, cytotoxicity flag (confluency mask): not cytotoxic, agonist: Imiquimod (TLR7) […]",0.949
same,NF-kB SEAP reporter activity,"RAW-Dual [2]; library stock concentration (final ~1000-fold dilution): 2 mM, cytotoxicity flag (confluency mask): not cytotoxic, agonist: MPLA (TLR4) […]",1.39
COc1cc2ncnc(Nc3ccc(O)cc3)c2cc1OC (library stock concentration (final ~1000-fold dilution): 10 mM),NF-kB SEAP reporter activity,RAW-Dual [1]; agonist: LPS (TLR4) 0.1 ug/mL,0.948
same,NF-kB SEAP reporter activity,RAW-Dual [1]; [4],0.826
same,NF-kB SEAP reporter activity,RAW-Dual [1]; [5],0.971
same,NF-kB SEAP reporter activity,RAW-Dual [1]; [6],0.867
COc1cc2ncnc(Nc3ccc(F)c(Cl)c3)c2cc1NC(=O)/C=C/CN1CCCCC1 (library stock concentration (final ~1000-fold dilution): 10 mM),NF-kB SEAP reporter activity,RAW-Dual [3]; agonist: LPS (TLR4) 0.1 ug/mL,0.266
same,NF-kB SEAP reporter activity,RAW-Dual [3]; [4],0.26
same,NF-kB SEAP reporter activity,RAW-Dual [3]; [5],0.179
same,NF-kB SEAP reporter activity,RAW-Dual [3]; [6],0.384
COc1cc2ncnc(Nc3cccc(Cl)c3)c2cc1OC,NF-kB SEAP reporter activity,RAW-Dual [2]; [9],1.58
same,NF-kB SEAP reporter activity,RAW-Dual [2]; [10],1.42
COc1cc2ncnc(Nc3cc(Br)c(O)c(Br)c3)c2cc1OC (library stock concentration (final ~1000-fold dilution): 10 mM),NF-kB SEAP reporter activity,RAW-Dual [1]; agonist: LPS (TLR4) 0.1 ug/mL,2.14
same,NF-kB SEAP reporter activity,RAW-Dual [1]; [4],0.951
same,NF-kB SEAP reporter activity,RAW-Dual [1]; [5],0.984
same,NF-kB SEAP reporter activity,RAW-Dual [1]; [6],0.757
C#Cc1cccc(Nc2ncnc3cc(OCCOC)c(OCCO)cc23)c1.Cl,NF-kB SEAP reporter activity,RAW-Dual [2]; [7],1.81
same,NF-kB SEAP reporter activity,RAW-Dual [2]; [8],2.51
